Hits are enriched below; roughly 1.6% of the tested compounds scored in any of these assays.
Casp6 inh = caspase-6 (human) enzyme inhibition; P55212; purified caspase-6, Z-VEID-R110 cleavage fluorescence; inhibition, % at 12.5 µM; actives 0.53% (n = 350,000);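 active = mean inhibition across replicates at least about 35%, with every replicate also reaching that limit, limit read from the data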;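 note: 0% = median of neutral control wells and 100% = no fluorescence left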
NSD2 HMT inh = inhibitors of human histone methyltransferase NSD2 | O96028 | AID 743445 | actives 0.54% (n = 310,000) | inhibition, % at 12.5 µM | NSD2 peptide methylation, AlphaScreen, 120 min; in the data active = inhibition above about 50%
SIRT5 block = blocks human SIRT5 desuccinylation of peptide; Q9NXA8; Purified SirT5, succinyl-peptide AMC, trypsin-coupled fluorescence; inhibition, % at 15 µM; actives 1.1% (n = 330,000); AID 652115; in the data active = inhibition above about 15%
SUMO HTRF inh = blocks human SUMOylation mediated by UBC9; P63279; HTRF SUMOylation assay, SAE1/SAE2 + UBC9, in vitro; inhibition, % at 35 µM; actives 0.36% (n = 290,000); in the data active = inhibition above about 50%, passing the limit was not always enough
AlphaScreen art = counter-screen for NSD2 inhibitors: AlphaScreen artifacts; shares compounds with NSD2 HMT inh; AlphaScreen artifact counterscreen, preloaded methylated H4 peptide; AC35, µM (top dose mostly 10 µM), inactives show at the highest dose activity change, negative = signal loss; actives 9.4% (n = 1,500); AID 1053174; call rule not given here
Starred values were filed as active, the others as inactive.

How did Cc1noc(C)c1NC(=O)N(C)C[C@H]1Oc2c(NC(=O)NC(C)C)cccc2C(=O)N([C@H](C)CO)C[C@H]1C do in these assays?
Casp6 inh: 1; SIRT5 block: 1

How did Nc1cnc(Br)cc1Br do in these assays?
SUMO HTRF inh: 3

Results for Cc1noc(C)c1NC(=O)N[C@@H]1C=C[C@@H](CC(=O)NCCCN(C)C)O[C@H]1CO ?
Casp6 inh: -26; SIRT5 block: 4

How did O=C(NC1CCCc2ccccc21)c1ccccc1OC(F)F (stereo unspecified) do in these assays?
Casp6 inh: 1; NSD2 HMT inh: 95*; SIRT5 block: -1; SUMO HTRF inh: 6; AlphaScreen art: -1%

How did CCOC(=O)C1CCCN(C(=O)c2ccc(S(=O)(=O)Nc3ccccc3OC)cc2)C1 (stereo unspecified) do in these assays?
Casp6 inh: -40; NSD2 HMT inh: 54*; SIRT5 block: -1; AlphaScreen art: 2%

What do the screens show for `CCC(=O)N1CC2(C1)[C@H](c1ccc(-c3ccc(F)cc3)cc1)[C@@H](CO)N2C(=O)CC`?
Casp6 inh: 1; SIRT5 block: 0

How did O=C(O)CSc1nc2sc3c(c2c(=O)n1Cc1ccccc1)CCCCC3 do in these assays?
Casp6 inh: 3; NSD2 HMT inh: 0; SIRT5 block: 4; SUMO HTRF inh: 11

How did COc1cc(/C=N/N=C2/C(=O)Nc3ccccc32)cc(OC)c1O do in these assays?
NSD2 HMT inh: 67*; SUMO HTRF inh: -2; AlphaScreen art: -14%

Results for CCOc1ccccc1NC(=S)N(CCOC)C1CCN(C(C)=O)CC1 ?
Casp6 inh: -4; NSD2 HMT inh: 0; SIRT5 block: -8; SUMO HTRF inh: -6

What do the screens show for `COc1cccc(CN2CCN(C(c3ccccc3)c3ccccc3)CC2)c1O`?
Casp6 inh: -4; NSD2 HMT inh: 1; SIRT5 block: 16*; SUMO HTRF inh: -3

What do the screens show for `Cn1c(/C=N/O)nc2ccccc21`?
Casp6 inh: -1; NSD2 HMT inh: -2; SIRT5 block: -16; SUMO HTRF inh: 21

What do the screens show for `O=S(=O)(Nc1nc(-c2ccco2)c(-c2ccco2)s1)c1ccc(F)cc1F`?
Casp6 inh: 62*; NSD2 HMT inh: 100*; SIRT5 block: 9; AlphaScreen art: 1%

How did O=C(NC1CCS(=O)(=O)C1)c1cccnc1 (stereo unspecified) do in these assays?
NSD2 HMT inh: -3; SUMO HTRF inh: 25

How did C[C@@H]1CN([C@H](C)CO)C(=O)c2cc(NC(=O)CCC(F)(F)F)ccc2O[C@@H](C)CCCCO[C@@H]1CN(C)Cc1ccc2c(c1)OCO2 do in these assays?
Casp6 inh: -2; SIRT5 block: -5

Results for CCCC#Cc1ccc2c(c1)O[C@@H](CN(C)C(=O)Nc1ccc(OC)cc1)[C@@H](C)CN([C@H](C)CO)S2(=O)=O ?
Casp6 inh: -1; SIRT5 block: 6

How did Cc1noc(C)c1NC(=O)Nc1ccc2c(c1)CC(=O)N([C@@H](C)CO)C[C@@H](C)[C@H](CN(C)C(=O)Nc1ccc3c(c1)OCO3)O2 do in these assays?
Casp6 inh: -1; SIRT5 block: 5

What do the screens show for `COc1ccc(S(=O)(=O)N(C)C[C@H]2Oc3ccc(NC(=O)C4CCCCC4)cc3C(=O)N([C@@H](C)CO)C[C@H]2C)cc1`?
Casp6 inh: 2; SIRT5 block: 4

Results for CN1/C(=N\O)c2cccc3cccc1c23 ?
NSD2 HMT inh: 55*; SUMO HTRF inh: 36; AlphaScreen art: 8%

Results for CN1C(=O)c2cc(NS(C)(=O)=O)ccc2OC[C@@H]2O[C@@H](CC(=O)O)CC[C@@H]21 ?
Casp6 inh: -6; SIRT5 block: 1

What do the screens show for `COC1=CC(=O)c2c(ccc3ncnc(N)c23)C1=O`?
Casp6 inh: 100*; NSD2 HMT inh: 122*; SIRT5 block: 3; AlphaScreen art: 3%

Results for Cc1cccc(NC(=S)N2CCN(c3ccccc3F)CC2)c1C ?
Casp6 inh: 2; NSD2 HMT inh: 57*; SIRT5 block: 1; SUMO HTRF inh: -6; AlphaScreen art: -5%

How did CC1=NN(c2ccc(C(=O)O)c(N)c2)C(=O)C1 do in these assays?
Casp6 inh: 26; NSD2 HMT inh: 130*; SIRT5 block: 23*; SUMO HTRF inh: 79*; AlphaScreen art: -6%

How did CC(C)NC(=O)Nc1cccc2c1O[C@@H](CN(C)C(=O)Nc1cccc3ccccc13)[C@@H](C)CN([C@@H](C)CO)C2=O do in these assays?
Casp6 inh: -2; SIRT5 block: -1

Source: PubChem BioAssay
